Hits are enriched below; roughly 6% of the tested compounds scored in any of these assays.
D1 agonist: activates the human D1 dopamine receptor; 360,000 tested, 1% active; P21728; HEK293 T-REx D1 cells, calcium flux, agonist mode; activation, % at 2 µM; in the data active = activation above about 30%
Target sequence (P21728 whole entry, looked up): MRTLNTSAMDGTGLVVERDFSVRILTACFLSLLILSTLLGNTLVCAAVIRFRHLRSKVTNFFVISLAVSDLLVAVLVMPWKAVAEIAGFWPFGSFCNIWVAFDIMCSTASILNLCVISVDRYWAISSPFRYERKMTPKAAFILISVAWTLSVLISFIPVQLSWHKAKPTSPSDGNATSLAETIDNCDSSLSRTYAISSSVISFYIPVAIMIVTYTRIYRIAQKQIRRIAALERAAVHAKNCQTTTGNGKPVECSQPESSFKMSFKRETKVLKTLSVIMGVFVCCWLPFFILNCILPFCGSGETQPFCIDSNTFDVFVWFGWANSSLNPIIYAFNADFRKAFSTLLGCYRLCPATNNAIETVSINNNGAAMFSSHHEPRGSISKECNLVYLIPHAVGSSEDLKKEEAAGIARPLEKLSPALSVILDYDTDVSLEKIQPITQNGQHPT
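Agonism was scored from calcium flux recorded over 180 s (1 read/s) after pintool compound addition, following a 10-cycle baseline. Cells were inducible force-coupled HEK293 TREx D1, plated overnight at 30 C and loaded with no-wash calcium dye.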
D1 antag: blocks dopamine activation of the human D1 receptor; P21728; AID 504652; activity change, negative = inhibition, % at 10 µM; HEK293 TREx D1 cells, calcium flux, dopamine EC80; stronger effect = lower value; 360,000 tested, 3.2% active; in the data active = activity change below about -30%
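After overnight tetracycline induction at 30 C, force-coupled D1 HEK293 cells took up a no-wash calcium dye at room temperature. Compounds were added and monitored 180 s, and the response to EC80 dopamine was then recorded.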
D1 potentiator: potentiators of human D1 dopamine receptor; 360,000 tested, 0.036% active; HEK293 TREx D1 cells, calcium flux, dopamine EC20 potentiation; potentiation, % at 10 µM; P21728; in the data active = potentiation above about 30%
D3 ag: agonists of human D3 dopamine receptor; max activation, %; P35462; D3R DiscoveRx beta-arrestin cells, luminescence, 90 min; 410,000 tested, 0.58% active; in the data active = max activation above about 30%
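Agonist mode: compounds and dopamine controls were applied to plated cells for 90 min at 37 degrees C after an overnight attachment at 1500 cells/well. Luminescent read-out followed 30 - 60 minutes at room temperature with DiscoveRx detection reagent.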
DRD3 antagonist: D3 dopamine receptor (human) antagonism; D3R cells, DiscoveRx beta-arrestin luminescence, antagonist mode; stronger effect = lower value; 360,000 tested, 2.5% active; max response, negative = inhibition, %; P35462; AID 652054; in the data active = max response below about -50%; inconclusive = no clear call, values can overlap the other calls
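Cells plated overnight at 1500 cells/well, then exposed to library compounds with dopamine controls for 90 minutes at 37 degrees C. DiscoveRx reagent added for 30–60 minutes at room temperature; luminescence read, quantitative HTS format.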
Each line names hits and unclear results; the compound was inactive in the other large screens.

CSc1ccc(OC2CCN(Cc3ccccc3)CC2)cc1	DRD3 antagonist -51
COc1cccc(NC(=O)CSc2nc(-c3ccccc3Cl)nc3c2Cc2c(CO)cnc(C)c2O3)c1	none (no result: DRD3 antagonist)
Cc1ccc(CC(=O)Nc2c(C(=O)N3CCN(c4ccccc4F)CC3)oc3ccccc23)cc1	none (no result: DRD3 antagonist)
O=C(NCc1ccccc1Cl)c1ccc2c(c1)nnn2C1CCCC1	D1 antag -34.1 (no result: DRD3 antagonist)
COc1ccc(-c2cc(C(=O)NCCc3ccc(Cl)cc3)[nH]n2)cc1	none (no result: DRD3 antagonist)
CCOC(=O)c1cc2c(=O)n3ccccc3nc2n(C(C)C)c1=NC(=O)c1cc2ccccc2o1	none (no result: DRD3 antagonist)
CCCCN1C(=O)C(NC(=O)c2ccc(C(C)(C)C)cc2)(C(F)(F)F)C(C(=O)OC)=C1C (configuration not stated)	D1 agonist 57.9 (no result: DRD3 antagonist)
CCn1cc(C(=O)NC(C)C)c(=O)c2cc(F)c(N3CCN(C(=O)c4ccco4)CC3)cc21	D1 antag -31.3
Cc1[nH]c2ccc(Br)cc2c(=O)c1CN1CCOCC1	DRD3 antagonist -70
O=C(c1ccc2c(c1)CCN2S(=O)(=O)c1ccc(Cl)cc1)N1CCN(c2ccccc2F)CC1	none (no result: DRD3 antagonist)
CCOC(=O)c1c(-c2ccccc2)oc2ccc(O)cc12	none
CCCOc1ccc(C(=O)Nc2ccc(Cl)cn2)cc1	D1 antag -50
Cn1c(CO)c(-c2ccccc2)c2cc([N+](=O)[O-])ccc21	DRD3 antagonist inconclusive
CN(C)S(=O)(=O)N1CCC(n2nccc2NC(=O)CCc2ccccc2)CC1	D1 antag -44
O=C(CSc1ccccc1)NCc1ccc2c(c1)CCN2C(=O)c1ccc(F)cc1	none (no result: DRD3 antagonist)
CCn1cc(C(=O)OCC(=O)Nc2cc(OC)cc(OC)c2)c(=O)c2ccc(C)nc21	none (no result: DRD3 antagonist)
COc1cccc(-c2nnn(CCC(=O)O)n2)c1	D1 antag -39.9
CCOC(=O)Nc1ccc(S(=O)(=O)N2CCC(c3nc4ccccc4[nH]3)CC2)cc1	none (no result: D1 agonist, D1 antag, D1 potentiator)
COc1ccc(C2C=C(c3ccccc3)Nc3nc(NC(=O)c4cccc([N+](=O)[O-])c4)nn32)cc1 (configuration not stated)	none (no result: DRD3 antagonist)
C=CCn1c(SCC(=O)NCCO)nc2sc(C)c(C)c2c1=O	none
COc1ccccc1CN1C(=O)CN(C2CCCCCC2)C(=O)C1c1ccc(C)cc1 (configuration not stated)	none (no result: DRD3 antagonist)
CCOc1ccccc1NC(=O)CCCc1nc(-c2ccccc2Cl)no1	none (no result: DRD3 antagonist)
CCO[C@H]1OC(C(=O)NC2CC2)=C[C@@H](c2ccc3c(c2)OCO3)[C@@H]1CCCO	none
COc1cccc(C(=O)Nc2cccc(OCc3cc(=O)n4c5c(sc4n3)CCCC5)c2)c1	none (no result: DRD3 antagonist)
O=C(c1ccccc1Cl)n1nc(-c2cccnc2)nc1NCc1ccc(F)cc1	none (no result: DRD3 antagonist)
CC(OC(=O)c1c2c(nc3ccccc13)/C(=C\c1ccc3c(c1)OCO3)CCC2)C(=O)Nc1ccc(S(N)(=O)=O)cc1 (configuration not stated)	none
O=C(COC(=O)Cc1ccccc1F)Nc1ccc2c(c1)OCO2	D1 antag -37.1
CCc1nn(CC(=O)NCCCN2CCOCC2)c(=O)c2cc3cc(F)ccc3n12	D1 antag -74
COc1ccc(CCNC(=O)Cn2nc(-c3ccc(Cl)cc3)ccc2=O)cc1OC	none (no result: DRD3 antagonist)
CCCN1C=CC(=C/C=C(\C#N)C(=O)OCC)C=C1	D1 agonist 33 (no result: D3 ag, DRD3 antagonist)
NS(=O)(=O)c1ccc(NCc2c(F)cccc2Cl)cc1	D1 antag -35
CCN(CC)CCCNC(=S)N1CCN(c2nc(-c3ccc(F)cc3)cs2)CC1	D1 agonist 43, D1 antag -46, DRD3 antagonist -52
CC(C)C[C@H]1CNC(=O)C(=O)N1CC1CCN(CC2CCC(C(C)(C)C)CC2)CC1 (some centres not stated)	DRD3 antagonist -57 (no result: D1 agonist, D1 antag, D1 potentiator)
Cn1c(=O)c([N+](=O)[O-])c(NCCCn2ccnc2)c2ccccc21	none
COc1ccc(/C=N/NC(=O)CC#N)cc1Oc1nc(Cl)ncc1F	none
COCCCNC(=O)Cn1ncc2c(=O)oc3ccccc3c21	D1 antag -30
CCOC(=O)CSC1=NC(=O)/C(=C/c2ccc(OC)cc2)S1	D1 antag -37
C(=N\N1CCN(Cc2ccccc2)CC1)/c1ccccc1	none
CCOCCCNC(=S)NNC(=O)CCn1nc(C)c(Br)c1C	DRD3 antagonist -97.1 (no result: D1 antag)
C=CC[n+]1c(-c2ccc(Cl)cc2Cl)csc1Nc1c(C)n(C)n(-c2ccccc2)c1=O	DRD3 antagonist -81.2
COC(=O)C1CCN(S(=O)(=O)c2cc3c4c(c2)CC(=O)N4CCC3)CC1	none (no result: D1 antag, DRD3 antagonist)
COc1cccc(CNC(=O)C(NS(=O)(=O)c2ccc3c(c2)oc(=O)n3C)C(C)C)c1 (configuration not stated)	none (no result: DRD3 antagonist)
COc1ccc2oc(=O)cc(CN3CCN(c4ccc(F)cc4)CC3)c2c1	none (no result: DRD3 antagonist)
COc1cccc(-c2ccc3c(N)c(C(=O)c4ccc(Cl)cc4)sc3n2)c1	D1 agonist 98 (no result: DRD3 antagonist)
COC(=O)C[C@](O)(CCCC(C)(C)O)C(=O)O[C@@H]1C(OC)=CC23CCCN2CCc2cc4c(cc2[C@H]13)OCO4 (some centres not stated)	none (no result: D1 agonist, D1 antag, D1 potentiator, DRD3 antagonist)
C=CCNC(=S)N/N=C(\C)c1ccccn1	DRD3 antagonist -90
Cc1cc(N2C(=O)C(O)=C(C(=O)c3ccco3)C2c2cccnc2)no1 (configuration not stated)	none (no result: D3 ag, DRD3 antagonist)
Cc1nn(-c2ccccc2)c2[nH]c(=O)c(CNCc3ccc4c(c3)OCO4)cc12	DRD3 antagonist -65
O=C(c1[nH]c(C(F)(F)F)nc1-c1ccccc1)N1CCCN(Cc2ccc(F)cc2)CC1	none (no result: D1 agonist, D1 antag, D1 potentiator)
Cc1cc(NC(=O)COCc2cc(-c3ccc(F)cc3)on2)ccc1Br	none (no result: DRD3 antagonist)
CCOc1ccc(CCn2c(-c3ccco3)nc3ccccc3c2=O)cc1OCC	D3 ag 35.9
O=C(NCCc1ccc(Cl)cc1)C(=O)NCC(c1cccs1)S(=O)(=O)c1cccs1 (configuration not stated)	none (no result: D1 antag, DRD3 antagonist)
CN(Cc1ccccc1)C(=O)c1nc[nH]c1C(=O)N1CCc2ccccc2C1	none (no result: D1 antag)
Cc1ccccc1N1C(=O)C(Cl)=C(N2CCOCC2)C1=O	D1 antag -45.3
COC1CCCN(Cc2cn(C)nc2-c2ccc(Oc3ccccc3)cc2)C1 (configuration not stated)	DRD3 antagonist -52
CCSc1nnc(NC(=O)Cc2ccc(OC)cc2)s1	D1 antag -47

From PubChem BioAssay
